This note sets out measurements from PubChem BioAssay (NCI).

For this experiment, the system named is HL-60(TB) leukemia. Put plainly: NCI-60 one-dose screen, 48 h (100 = growth as untreated, 0 = no growth, -100 = all killed). The conditions noted are these: 10 µM unless noted.

The panel holds about 83,000 compounds, 20% with a hit somewhere; the sample as a whole holds those more often.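 48-hour exposure, single concentration, 96-well plates; percent growth endpoint where 0 means no net growth. Active: below 10.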 Unmarked numbers belong to inactive results. The source made the active and inactive calls.

Consider `Nc1nc(-c2ccccc2Br)nn1-c1nc2ccccc2s1`, for which the growth was 99.3%.

Turning to `O=C(/C=C/c1cc(-c2ccc3c(c2)OCO3)n[nH]1)c1ccc2c(c1)OCO2`, the growth was 79.7%.

Consider `O=C(NCc1ccccc1)C(Cl)Cl`, for which the growth is 95.9%.

Turning to `CO[C@H]1CC(=O)n2c3ccccc3c3c4c(c5c6ccccc6n1c5c32)C(=O)NC4=O`, the growth was 96.9%.

On to `COc1ccc(N2C(=O)CC(c3cc(OC)c(OC)c(OC)c3)C3C2=NC(=O)N3C)cc1` (centres undefined), for which the growth is 107%.

In the case of `O=C(Nc1cccc(Cn2c(=O)[nH]c3ccc(Oc4ncccn4)cc3c2=O)c1)c1cccc(Cl)c1`, the growth is 54.1%.

Regarding `COc1cc(C(=O)c2cnc(-c3c[nH]c4cccc(C)c34)[nH]2)cc(OC)c1OC`, the growth was -14.9% (active).

With `N#Cc1c(-c2cccc(Cl)c2)cc(-c2cccnc2)[nH]c1=O`, the growth was 66.9%.

For `O=C(O)c1ccc(-n2cc(/C=N/Nc3ccccc3F)c(-c3ccc(O)cc3)n2)cc1`, the growth is 45%.

Take `C=C(C)[C@@H]1CC[C@]2(C#N)CC[C@]3(C)[C@H](CC[C@@H]4[C@@]5(C)CCCNC(C)(C)[C@@H]5CC[C@]43C)[C@@H]12`: the growth was 83.9%.

Turning to `CCS(=O)(=O)OCCO[C@H]1Cc2cc3ccc(=O)oc3cc2OC1(C)C`, the growth was 106%.

Turning to `COc1ccc2cc(-c3nc4ccc(C)cn4c3NCc3ccco3)c(=O)[nH]c2c1`, the growth was 67.5%.

For `Cc1cc(C#Cc2ccc(C(C)(C)C)cc2)ccc1-n1c(/C=C/c2c(Cl)cccc2Cl)nc2ccccc2c1=O`, the growth is 99.6%.

Consider `Nc1cc2c(cc1Cl)-c1ccc([N+](=O)[O-])cc1/C2=N\O`, for which the growth was 89.5%.

In the case of `C/C(=N\N1CC(=O)NC1=O)c1ccc([N+](=O)[O-])o1`, the growth was 62.7%.

In the case of `COc1cc(CCn2nnc3c(NCCCCO)ncnc32)cc(OC)c1`, the growth was 133%.

Take `O=C1C=CC(=O)N1C1CCCCCCCCCCC1`: the growth was -9.95% (active).

Regarding `CCC1(C(C)C)NC(=O)NC1=O` (centres undefined), the growth was 100%.

As for `O=c1cc(C2NCCc3c2[nH]c2ccccc32)c2c(ccc3ccccc32)o1` (centres undefined), the growth was 48.5%.

As to `O=C(Nc1ccc(-n2cc(-c3ccncc3)c(-c3ccc(Cl)c(O)c3)n2)cc1)Nc1ccc(Cl)c(C(F)(F)F)c1`, the growth was -10.5% (active).

As to `COc1ccc(C2OC(N)=C(O)C2=O)cc1OC` (centres undefined), the growth was 92.6%.

As for `Clc1ccc(CNc2ccc3nc(CCC4CCCCC4)[nH]c3c2)cc1`, the growth is 24.8%.

As for `COc1cc(/C=C2\C(=O)N(c3c(Cl)cccc3Cl)c3ccccc32)cc(OC)c1OCCCCCCn1c2ccccc2c(=O)c2ccccc21`, the growth is 106%.

On to `Cc1ccc2c(c1)Nc1ccc(C)cc1C2(C)C`, for which the growth was 81%.

Turning to `C=C1CC/C=C(\C)C(=O)C[C@@H]2[C@@H]1CC2(C)C`, the growth is 105%.

Turning to `COc1cc2ccnc(C=O)c2cc1OC`, the growth is -27.4% (active).

Turning to `O=C(Nc1ccc(-n2cc(-c3ccncc3)c(-c3ccc(Cl)c(O)c3)n2)cc1)c1ccc(Cl)c(C(F)(F)F)c1`, the growth is -29.1% (active).

Take `Cc1ccc2c(c1)CC(O)CC1C(=O)N(CCO)CC(=O)N21` (centres undefined): the growth was 96.9%.

On to `Cc1cc2c(cc1C)[n+](Cc1ccc3ccccc3n1)cn2Cc1ccc2ccccc2n1`, for which the growth is -49.8% (active).

Consider `CN(C)c1ccc(C(=S)c2ccc(N(C)C)cc2)cc1`, for which the growth is 62.8%.

Regarding `CCc1n(Cc2ccc3ccccc3c2)c2ccccc2[n+]1Cc1ccc2ccccc2c1`, the growth was 14.3%.

As to `COc1ccc(NCc2cn(-c3ccc(C(=O)O)cc3)nc2-c2ccc(C(=O)O)cc2)cc1C(F)(F)F`, the growth is 118%.

Turning to `Nc1ncnc2c1N=C(c1ccc(Br)cc1)CC(c1cccc(Nc3ccnc4cc(C(F)(F)F)ccc34)c1)N2` (centres undefined), the growth was 38.1%.

Consider `O=C(Nc1ccc(OCc2nnc(-c3ccc(Cl)cc3)o2)c(F)c1)Nc1ccc(Cl)c(C(F)(F)F)c1`, for which the growth is -18.5% (active).

For `COc1cc(/C=C/c2cc(/C=C/c3ccc(O)c(OC)c3)n(C(=O)Nc3ccc(F)cc3)n2)ccc1O`, the growth is -21.4% (active).

Turning to `CSc1nsc(N)n1`, the growth is 105%.

Regarding `COc1cc2c(cc1OCCCOc1cc3c(cc1OC)C(=O)N1CC(F)(F)C[C@H]1C=N3)N=C[C@@H]1CC(F)(F)CN1C2=O`, the growth is -12.2% (active).

As to `CCNCCNc1cc(-c2ccc(F)cc2)c(C#N)c2nc3ccccc3n12`, the growth was -48.8% (active).

As to `FC(F)(F)Oc1cccc(-c2cnc3ccc(-c4ccncc4)nn23)c1`, the growth was -19.3% (active).

Consider `O=C(O)CSCc1nc2ccccc2[nH]1`, for which the growth is 136%.

For the compound `Cn1c2c(c3ccc(Cl)c(Cl)c31)C(C#N)C(C)(C)NC2=O` (centres undefined), the growth was 69.3%.

As to `N/C(=N\c1nc2ccccc2s1)NC(=O)Nc1cccc2ccccc12`, the growth was -26.8% (active).

In the case of `CCOC(=O)c1c2c(c(C)n1Cc1ccc(OC)cc1)-c1oncc1CC2`, the growth is 91.9%.

As for `Cc1cccc(NC(=O)c2sc3nc4c(cc3c2N)CN(Cc2ccccc2)CC4)c1C`, the growth is 7.62% (active).

Turning to `CC/C(=N\Nc1nc2ccccc2n1C)c1ccccn1`, the growth is -29.4% (active).

On to `COc1cccc(C(=O)NNC(=O)c2cccc3ccccc23)c1`, for which the growth was 97.8%.

As to `Cc1ccc(-[n+]2c3cc(N)c(C)cc3nc3cc(C)c(Nc4ccccc4)cc32)cc1`, the growth is -20.6% (active).

Regarding `COc1ccc(C2CC(=O)Oc3c(OC)c4c(c(OC)c32)OCO4)cc1` (centres undefined), the growth is 95.6%.

`CC(N)C(Cc1ccccc1)c1ccc(Cl)cc1` (centres undefined): the growth was 66.5%.

As to `COc1cc2nccc(Oc3ccc(NC(=O)C4(C(=O)Nc5ccc(F)cc5)CC4)cc3)c2cc1O`, the growth was 54.5%.

With `CC(=O)OC[C@H]1OC(Sc2sc(C(=O)c3ccc(Cl)cc3)c(N)c2-c2nc3ccccc3s2)[C@H](OC(C)=O)[C@@H](OC(C)=O)[C@@H]1OC(C)=O` (some centres undefined), the growth is 108%.

For `CC1CCN(Cc2ccc(NC(=O)c3cc4ccc5cccnc5c4[nH]3)cc2)CC1`, the growth is 11.5%.

As to `NNCCc1ccc(NC(=O)CCCc2ccc(C(=O)Nc3ccccc3N)cc2)cc1`, the growth was 32.6%.

As to `Cc1cc2nc3cc(C)c(N)cc3[n+](-c3ccccc3)c2cc1N`, the growth was 63.3%.

In the case of `CC1=CC(C)=Nc2ccc(Cl)cc2N1`, the growth is 101%.

With `COC(=O)c1ccc2cc(OC)c(OC)cc2c1`, the growth is 94.8%.

Regarding `COc1ccc(C(=O)c2sc3nc(-c4ccccc4OC)ccc3c2N)cc1OC`, the growth was 13.9%.

Consider `O=C(O)c1ccccc1Nc1cccc(S(F)(F)(F)(F)F)c1`, for which the growth is 96.9%.

As for `CC(C)CC(NC(=O)OCC1c2ccccc2-c2ccccc21)C(=O)O` (centres undefined), the growth was 105%.

As to `COc1ccc(-c2nc3sccn3c2-c2ccnc(NCCCNS(=O)(=O)c3ccc(F)cc3)n2)cc1`, the growth is -3.74% (active).

In the case of `N/C(=N/N=C/c1ccccc1)N/N=C\c1ccccc1`, the growth was 44.2%.

With `O=c1c2ccccc2n(CC(O)CN2CCCC2)c2c(Br)cccc12` (centres undefined), the growth is 82.3%.

`CCCc1cc(NC)nc(S(=O)(=O)CC)n1`: the growth is 127%.

For `O=C1Nc2cc(-c3ccc(NC(=O)C4CC4)cc3)ccc2/C1=C/c1ccc[nH]1`, the growth is 100%.

In the case of `COc1nc2c(cc1S(=O)(=O)c1ccccc1)CCc1c-2cnn1Cc1ccccc1`, the growth was 26.1%.

On to `O=C(O)c1c[nH]c2ccccc2c1=O`, for which the growth was 91.2%.

`CCCCNCCCCCNc1cc(OC)cc2cccnc12`: the growth was 67.5%.

Regarding `O=c1c2c3c(sc2n2cnnc2n1Cc1ccccc1)CCCC3`, the growth is 84.3%.

Regarding `CSc1nc(-c2ccco2)c2c(N)[nH]nc2n1`, the growth is 82.9%.

As for `COc1cc(/C=C/c2cc(/C=C/c3ccc(O)c(OC)c3)n(C(=O)Nc3ccc(C)cc3C)n2)ccc1O`, the growth is -30.4% (active).

Turning to `C=CCN(/C=C1/C(=O)O[C@H](COC)[C@@]2(C)C1=C(O)C(=O)C1=C2[C@H](OC(C)=O)C[C@]2(C)C(=O)CC[C@@H]12)CC=C`, the growth was 5.66% (active).

`COc1ccc(OCC(=O)OC(C)C)cc1`: the growth was 90%.

`CC(C)(C)OC(=O)CC1(O)CCCCC1`: the growth was 106%.

In the case of `CCN(CC)CCN1C(=O)c2c(c3c4ccccc4[nH]c3c3[nH]c4ccccc4c23)C1=O`, the growth was 98.7%.

For the compound `CC(=O)NC(O)C(Cl)Cl` (centres undefined), the growth was 105%.

Take `CCCCCCCNC(=O)CCCNc1ncnc2c1ncn2-c1cccc(C(C)O)c1` (centres undefined): the growth is 24%.

Turning to `O=S(=O)(O)c1ccc(O)c2ccccc12`, the growth was 86%.

Consider `Oc1cc(Nc2ccnc3cc(Cl)ccc23)c2ncccc2c1`, for which the growth is 93.1%.

For the compound `CN(C)CSc1nc2ccccc2s1`, the growth was 101%.

In the case of `C1=Cc2ccccc2N(c2nnc(-c3ccccc3)o2)c2ccccc21`, the growth is 86.8%.

As to `Cc1cc(-c2ccc(N(C)C)cc2)c2sc(=O)[nH]c2n1`, the growth was 14.3%.

In the case of `[2H]C([2H])([2H])Oc1ccc(F)cc1/C=C/C(=O)/C=C(/C=C/c1cc(F)ccc1OC([2H])([2H])[2H])OB(F)F`, the growth was 30.1%.

In the case of `COc1ccc(C2=NNC(c3cc(Cc4ccc(O)c(C5CC(c6ccc(OC)cc6)=NN5)c4)ccc3O)C2)cc1` (centres undefined), the growth is 17.2%.

For the compound `Cc1ccc(N=Nc2ccccc2)cc1`, the growth is 85.8%.

Turning to `N#CSCc1ccc(Cl)c(CSC#N)c1`, the growth was 0.395% (active).

As to `O=C(O)c1ccc(NC(=O)c2ccc(-c3cccc([N+](=O)[O-])c3)o2)cc1`, the growth was 105%.

With `COc1ccc(/C=N/C2=C(C#N)C(c3ccccc3)c3c(ccc4ccccc34)O2)cc1` (centres undefined), the growth was -18.1% (active).

`Cn1cc(-c2csc(-c3cn(CCCN4CCOCC4)c4ccc(F)cc34)n2)c2cccnc21`: the growth was 69.9%.

Consider `O=c1n(Cc2ccc3ccccc3c2)ccn1Cc1ccc2ccccc2c1`, for which the growth was 103%.
